# Results filed as inconclusive are left out. Active and inactive are the calls of the source. The call rests on the fitted dose curve; in most records, active means well fitted inhibition curve with a large enough effect in the repeat runs; inconclusive means weak or mixed curves; inactive means no such curve, though single readings can be large or run the other way.
# Target: Cytochrome P450 2D6 (Homo sapiens) (UniProt P10635)
# Experiment: Cytochrome P450 Family 2 Subfamily D Member 6 (CYP2D6) small molecule antagonists: luciferase reporter qHTS assay (AID 1671196); further: nearly all actives have a fitted effect of over 50% in size
# Settings: P450-Glo CYP2D6 enzyme assay, luciferin luminescence, 1 h; series mostly up to 115 µM; activity change, negative = inhibition: at the top concentration
# Outline: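 Chemicals tested for interference with CYP2D6 activity; proluciferin substrate, NADPH regeneration, 1 h at room temperature, luminescent detection.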
# On the % scale 0 is the no-effect control and ±100 the full control effect; potency means the concentration at half of the fitted maximal effect.
# Cytochrome P450 2D6 (Homo sapiens), sequence (P10635 whole entry, looked up): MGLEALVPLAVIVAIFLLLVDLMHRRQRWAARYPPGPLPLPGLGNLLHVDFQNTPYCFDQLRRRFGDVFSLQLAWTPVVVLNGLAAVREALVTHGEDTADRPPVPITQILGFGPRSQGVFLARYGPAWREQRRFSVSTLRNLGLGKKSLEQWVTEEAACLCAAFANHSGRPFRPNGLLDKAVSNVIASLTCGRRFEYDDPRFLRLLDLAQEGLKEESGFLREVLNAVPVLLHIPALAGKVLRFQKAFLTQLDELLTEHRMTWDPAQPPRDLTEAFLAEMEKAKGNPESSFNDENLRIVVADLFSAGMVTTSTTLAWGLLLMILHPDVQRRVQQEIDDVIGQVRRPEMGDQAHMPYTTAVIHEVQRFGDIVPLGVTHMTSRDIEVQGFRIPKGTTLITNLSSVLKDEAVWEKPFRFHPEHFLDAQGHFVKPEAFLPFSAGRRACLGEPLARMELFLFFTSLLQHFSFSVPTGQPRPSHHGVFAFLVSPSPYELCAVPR
Compound,"activity change, negative = inhibition",Potency
Cc1cc(C)c(N=Nc2c(O)c(S(=O)(=O)O)cc3cc(S(=O)(=O)O)ccc23)cc1C,-11.1% [at 10.5 µM] (inactive),–
c1ccc(Cc2ccccc2)cc1,-1.7% (inactive),–
CC1(C)[C@@H]2CC[C@@]1(C)[C@H](O)C2,0.0571% (inactive),–
O=C(CO)[C@@H](O)[C@H](O)[C@@H](O)CO,-1.47% [at 53 µM] (inactive),–
CC1(C)OC[C@@H](COC(=O)CCc2ccc(OC[C@@H](O)CNCCNC(=O)N3CCOCC3)cc2)O1,-15.3% [at 53 µM] (inactive),–
O=C(CO)[C@@H](O)[C@H](O)[C@H](O)CO,-36.5% (inactive),–
O=[N+]([O-])c1cncn1CCN1CCOCC1,-10.7% [at 53 µM] (inactive),–
CC(C)=CCC/C(C)=C/C#N,0.575% (inactive),–
Cc1ccccc1N=C(N)N=C(N)N,–,7.96 µM (active)
Nc1ccn([C@@H]2O[C@H](CO)[C@@H](O)[C@@H]2O)c(=O)n1,-13.6% (inactive),–
CC(C)c1ccc2ncccc2c1,-11% (inactive),–
CCC(C(=O)NC(=O)NC(C)=O)c1ccccc1 (stereo not drawn),-6.19% [at 53 µM] (inactive),–
CCC(=O)OCc1ccccc1,-20.7% (inactive),–
CC(C)(CCC(=O)O)C(=O)O,-5.51% (inactive),–
CC(=O)c1cnccn1,-24.7% (inactive),–
O=S(=O)(O)c1cccc2c(S(=O)(=O)O)cccc12,-6.46% (inactive),–
COCCOCC(OC)OC,-7.5% [at 53 µM] (inactive),–
NC(=O)Cc1cccc2ccccc12,-8.2% (inactive),–
O=C(c1ccccc1)C1(O)CCCCC1,-11.6% (inactive),–

Compound,"activity change, negative = inhibition",Potency
CCN(C=O)CC,–,72.9 µM (active)
O=C1CCCCCCCCCCCCCCO1,2.63% (inactive),–
CC1=NS(=O)(=O)c2cc(Cl)ccc2N1,-2.23% [at 53 µM] (inactive),–
CC(C)C1CCC(O)CC1 (stereo not drawn),-7.96% (inactive),–
C=CCOCC(O)CO (stereo not drawn),3.39% (inactive),–
CCCCOC(=O)CCC(C)=O,-16.3% (inactive),–
CCOc1c(N2CCOCC2)cnn(C)c1=O,-8.39% [at 53 µM] (inactive),–
C1CCC2(CCCCO2)OC1,-0.325% (inactive),–
CC(C)[C@H]1CC[C@@H](C)CC1=O,-3.94% (inactive),–
c1ccc(CCc2ccccc2)cc1,-7.45% (inactive),–
CCOC(=O)CCC(=O)OCC,-4.15% (inactive),–
COC(=O)Nc1ccc(Cl)c(Cl)c1,-16.3% (inactive),–
C=C(C)C(=O)OCCOCCOCCOCCOC(=O)C(=C)C,-14.7% (inactive),–
CNCCO,0.539% (inactive),–
CC1=CCC(O)(C(C)C)CC1 (stereo not drawn),-5.64% (inactive),–
CC12CCC(C(=O)C1=O)C2(C)C (stereo not drawn),0.544% (inactive),–
O=CN(CCO)CCO,0.82% (inactive),–
CC(=O)C1CCCCC1=O (stereo not drawn),-7.29% (inactive),–
CN1C(C)(C)CC(O)CC1(C)C,-0.567% (inactive),–

# Source: PubChem BioAssay (Tox21)
